# Laboratory results published in PubChem BioAssay (NCI).
# Compounds without any hit were thinned out: in the full panel of roughly 79,000, 15% have a hit. A number with no mark means an inactive call. Activity calls are given as the source filed them. Rule as the data show it: active = growth inhibition above about 70%; inactive = the rest.
# How the values were obtained:
# [1] = NCI Yeast Anticancer Drug Screen. Data for the rad50 strain (AID 155);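 also: 0% = growth of vehicle-only cultures of the same strain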; conditions: S. cerevisiae rad50 strain growth inhibition, active compounds read high
# Outline: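 Growth of the mutant yeast was measured after compound exposure and referenced to vehicle-treated cultures.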
# [2] = NCI Yeast Anticancer Drug Screen. Data for the mec2-1 strain (AID 157); conditions: S. cerevisiae mec2-1 strain, active compounds read high
# Outline: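 Compounds were applied to mec2-1 yeast cells. Their growth was then compared with that of vehicle-treated cultures to give growth inhibition.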
# [3] = NCI Yeast Anticancer Drug Screen. Data for the cln2 rad14 strain (AID 165);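 also: 0% = growth equal to vehicle treated cultures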; conditions: S. cerevisiae cln2 rad14 strain, active compounds read high
# Outline: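 Strain: cln2 rad14 yeast, altered in cell cycle control and DNA damage repair. Read-out: growth inhibition vs vehicle.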
# [4] = NCI Yeast Anticancer Drug Screen. Data for the bub3 strain (AID 167); conditions: S. cerevisiae bub3 mutant strain, active compounds read high
# Outline: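 Whole-cell yeast assay. The mutant strain was incubated with compounds, and growth inhibition was determined by comparison with vehicle-treated cells.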
# [5] = NCI Yeast Anticancer Drug Screen. Data for the mlh1 rad18 strain (AID 175); conditions: S. cerevisiae mlh1 rad18 strain growth inhibition, active compounds read high
# Outline: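 A repair-deficient yeast strain is exposed to test compound, and growth is scored relative to vehicle-treated controls.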
# [6] = NCI Yeast Anticancer Drug Screen. Data for the sgs1 mgt1 strain (AID 161);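 also: 0% = growth of cultures given vehicle only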; conditions: S. cerevisiae sgs1 mgt1 strain, active compounds read high
# Outline: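 Growth of a repair-deficient yeast mutant was monitored after compound treatment and expressed as inhibition relative to vehicle-treated cultures.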
# [7] = at 5.0 µM (retest, dose inferred, filed as 0.5)
# [8] = at 50.0 µM (retest, dose inferred, filed as 5.0)
Structure (SMILES),"growth inhibition [1, 7]","growth inhibition [1, 8]",growth inhibition ([1]; at 50.0 µM),"growth inhibition [2, 7]","growth inhibition [2, 8]",growth inhibition ([2]; at 50.0 µM),"growth inhibition [3, 7] [%]","growth inhibition [3, 8]",growth inhibition ([3]; at 50.0 µM),"growth inhibition [4, 7]","growth inhibition [4, 8]",growth inhibition ([4]; at 50.0 µM),"growth inhibition [5, 7]","growth inhibition [5, 8]",growth inhibition ([5]; at 50.0 µM),"growth inhibition [6, 7]","growth inhibition [6, 8]",growth inhibition ([6]; at 50.0 µM)
O=C(O)C(F)(F)C(F)(F)C(=O)O,8%,-3%,0.35%,3%,0%,-1.4%,6,1%,-16.1%,5%,26%,-3.15%,5%,-2%,5.25%,–,–,–
CCC[CH2][Sn-]([CH2]CCC)([CH2]CCC)[O]c1cc(Cl)c(Cl)cc1Cl,99% (active),96% (active),90% (active),100% (active),100% (active),93.2% (active),–,–,–,100% (active),100% (active),91.8% (active),99% (active),94% (active),90.2% (active),100% (active),100% (active),93.2% (active)
CC(=O)O[C@@H]1[C@@H](O)[C@H]2O[C@@H]3C=C(C)C(=O)[C@@H](O)[C@]3(CO)[C@]1(C)[C@]21CO1,14%,85% (active),48.7%,22%,93% (active),20.1%,33,92% (active),23.5%,8%,90% (active),85% (active),18%,95% (active),83.3% (active),13%,90% (active),62.4%
O=C([CH-]C(=O)c1ccccc1)c1ccccc1.O=C([CH-]C(=O)c1ccccc1)c1ccccc1.O=C([CH-]C(=O)c1ccccc1)c1ccccc1.[Cl-].[Hf+4],38%,95% (active),88% (active),37%,96% (active),90.2% (active),–,–,–,64%,95% (active),90.8% (active),46%,94% (active),87.9% (active),50%,95% (active),91.8% (active)
O=C([CH-]C(=O)c1ccccc1)c1ccccc1.O=C([CH-]C(=O)c1ccccc1)c1ccccc1.O=C([CH-]C(=O)c1ccccc1)c1ccccc1.[OH3+].[Y+3],46%,99% (active),91.6% (active),42%,100% (active),93.5% (active),–,–,–,63%,84% (active),92.5% (active),56%,100% (active),91.5% (active),53%,100% (active),94.1% (active)
COS(=O)(=O)c1ccccc1,8%,-2%,-2.5%,0%,-2%,-2.4%,7,-4%,-16.8%,–,–,–,8%,-1%,10.3%,-4%,4%,11.6%
CC(=O)[O-].O=C([CH-]C(=O)c1ccccc1)c1ccccc1.O=C([CH-]C(=O)c1ccccc1)c1ccccc1.[Dy+3],44%,99% (active),91.5% (active),35%,99% (active),93.2% (active),–,–,–,57%,96% (active),92.1% (active),50%,98% (active),91.3% (active),44%,100% (active),93.4% (active)
O=C(CBr)Nc1ccccc1,40%,99% (active),97% (active),22%,99% (active),98.9% (active),–,–,–,74% (active),99% (active),97.1% (active),48%,100% (active),97.8% (active),36%,99% (active),98.4% (active)
CCC[CH2][Sn]1([CH2]CCC)[O]CC(CN2CCCCC2)[O]1 (stereo not drawn),25%,94% (active),82.7% (active),20%,95% (active),85.4% (active),22,91% (active),78.5% (active),–,–,–,30%,96% (active),87% (active),32%,95% (active),82.8% (active)
